Where “and” joins values, the source holds several entries; their conditions need not be identical. Equal entries are not always repeated. Where a structure was tested more than once in an assay, its records may differ in their call. Calls of active or inactive are those of the source. How the source made its calls: active means hit-call score of the fitted dose curve at least 0.9, where 1 is the maximum; inactive means score below 0.9.

The experiment is described as follows: APR_HepG2_CellLoss_24hr: Apredica 24-hour HepG2 Assay for Cell Loss (AID 2282908).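 On AC50: fit in both directions so a hit may be cell loss or gain.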 The settings on record: high-content imaging. As for the experimental part: APR_HepG2_24hr is a cell-based, multiplexed-readout assay that uses HepG2, a human liver cell line, with measurements taken at 24 hours after chemical dosing in a 384-well plate.APR_HepG2_CellLoss_24hr is one of 10 assay component(s) measured or calculated from the APR_HepG2_24hr assay. It is designed to make measurements of cell number, a form of viability reporter, as detected with fluorescence intensity signals by HCS Fluorescent Imaging technology.Data from the assay component APR_HepG2_CellLoss_24hr was analyzed into 1 assay endpoint. This assay endpoint, APR_HepG2_CellLoss_24hr, was analyzed with bidirectional fitting relative to DMSO as the negative control and baseline of activity. Using a type of viability reporter, measures of all nuclear dna for gain or loss-of-signal activity can be used to understand the viability at the cellular-level. Furthermore, this assay endpoint can be referred to as a secondary readout, because this assay has produced multiple assay endpoints where this one serves a viability function. To generalize the intended target to other relatable targets, this assay endpoint is annotated to the cell cycle intended target family, where the subfamily is proliferation.
Cells were treated with dimethyl sulfoxide (DMSO) as a solvent control at a final concentration of 0.5% v/v or with compounds in DMSO with a resulting final DMSO concentration of 0.5% v/v. Compound treatment was done at concentrations of 0.39, 0.78, 1.56, 3.12, 6.24, 12.5, 25, 50, 100, and 200 uM in duplicate on each plate. Cells were treated with compounds for 1, 24, or 72 hr. Carbonyl […] m-chloro-phenylhydrazone (CCCP) and taxol were used as positive controls for mitochondrial function and cytoskeletal stability, respectively; DMSO served as the negative control for this experiment. Cells were fixed by the direct addition of 50 uL formaldehyde in Hank's Balanced Salt Solution (HBSS) to a final concentration of 3.7%. After incubation in the fixation medium for 30 min at room temperature (293-298 K), cells were rinsed twice with HBSS and treated with cell permeabilization buffer (16 uL of 0.5% Triton X-100) for 10 min at room temperature (293-298 K) before labeling. For mitochondrial membrane potential and mitochondrial measurements, pre-fixed cells were incubated with 50 uL of MitoTracker Red CMXRos (Invitrogen) at a concentration of 250 nM for 30 min before fixation. In the remaining cases, post-fixed cells were labeled by incubation with a multiplexed mixture of primary antibodies in HBSS for 60 min at room temperature (293-298 K) to detect immunoreactivity of c-Jun (1:500), phospho-histone H3 (1:100), phospho-histone H2A.x (1:200), p53 (1:400), alpha-tubulin (1:200) and Hoechst 33342 (2 ug/mL). Cells were labeled for multiplexed imaging on two separate plates: a) Hoechst 33342, MitoTracker Red, phospho-histone H3, and alpha-tubulin, and b) Hoechst 33342, phospho-histone H2A.x, and c-Jun. A final rinse with HBSS (50 uL) was performed before analysis. The primary and secondary antibodies for the proteins were phospho-histone H3 (rabbit anti-phospho-histone H3 and FITC-donkey anti-rabbit IgG), phospho-histone H2A.x (mouse anti-phospho-histone H2A.x and FITC-donkey anti-mouse IgG), c-Jun (rabbit anti-phospho-c-Jun and Cy3-donkey anti-rabbit IgG), p53 (sheep anti-p53 and Cy5-donkey anti-sheep IgG), alpha-tubulin (mouse anti-alpha-tubulin and Cy5-donkey anti-mouse IgG). These antibodies are available as the CellCiphr HepG2 assay kit (Millipore).Digital images of each well were captured using a Cellomics ArrayScan VTI (Thermo Scientific Cellomics) (0.8 NA objective, 0.63x optical coupler, and XF-93 filter set) at 20x magnification. The images were acquired using the autofocus feature of the ArrayScan instrument, which entails the following steps. First, the camera focuses on channel 1 (Hoechst 33342), where nuclei are identified. Second, a Z offset of 1 um is used for capturing mitochondria (MitoTracker Red). […]
`Cc1cc(Cl)ccc1OCC(=O)O`: the molecule was called inactive.
For orientation: AC50 means the concentration giving half of the maximal activity seen. Regarding `C#CCOS(=O)OC1CCCCC1Oc1ccc(C(C)(C)C)cc1` (stereo not given), the AC50 was 7.2 µM (active).
`COc1ccc(C(c2ccc(OC)cc2)C(Cl)(Cl)Cl)cc1`: the AC50 was 60.5 µM (active).
Regarding `COC(=O)N(OC)c1ccccc1COc1ccn(-c2ccc(Cl)cc2)n1`, the AC50 was 3.37 µM (active).
As to `CC1COC(Cn2cncn2)(c2ccc(Oc3ccc(Cl)cc3)cc2Cl)O1` (stereo not given), the AC50 was 94.7 µM (active).
For `CCNc1nc(Cl)nc(NC(C)C)n1`, the molecule was called inactive.
For the molecule `OC(c1ccc(Cl)cc1)(c1cncnc1)c1ccccc1Cl` (stereo not given), the concentration at half-maximal activity (AC50) was 108 µM (active).
As to `COC(=O)C=C(C)OP(=O)(OC)OC`, the result was inactive.
The same measure, in the same setting: next, `CCOC(=O)C(Cl)Cc1cc(-n2nc(C)n(C(F)F)c2=O)c(F)cc1Cl` (stereo not given): “inactive”.
For the molecule `CNC(=S)S`, the AC50 is 80.1 µM (active).
Consider `CCOP(=S)(OCC)SCn1c(=O)oc2cc(Cl)ccc21`, for which the call was inactive.
On the same count and under the same terms, next, `CNC(=O)ON=CC(C)(C)SC`: “inactive”.
On to `C=CCC1=C(C)C(OC(=O)C2C(C=C(C)C)C2(C)C)CC1=O` (stereo not given), for which the AC50 was 55.8 µM (active) [middle of 4 runs].
As to `O=C(Nc1ccccc1)Nc1ccnc(Cl)c1`, the half-maximal activity concentration (AC50) is 84.3 µM (active).
Turning to `CCCCNC(=O)OCC#CI`, the AC50 is 2.6 µM (active) and 6.77 µM (active).
Regarding `CC(C)C1(C)N=C(c2nc3ccccc3cc2C(=O)O)NC1=O` (stereo not given), the result was inactive.
In the case of `CCCC1COC(Cn2cncn2)(c2ccc(Cl)cc2Cl)O1` (stereo not given), the molecule was classed as inactive.
Consider `CCON=C(CC)C1=C(O)CC(c2c(C)cc(C)cc2C)CC1=O` (stereo not given), for which the result was inactive.
As for `COc1nc(C)nc(NC(=O)NS(=O)(=O)c2ccccc2CCC(F)(F)F)n1`, the molecule was classed as inactive.
Consider `COc1cnc(OC)n2nc(NS(=O)(=O)c3c(OCC(F)F)cccc3C(F)(F)F)nc12`, for which the molecule was classed as inactive.
Turning to `CO/C=C(/C(=O)OC)c1ccccc1Oc1cc(Oc2ccccc2C#N)ncn1`, the call was inactive; the AC50 was 16.2 µM (active) and 36.5 µM (active).
On to `COP(N)(=O)SC` (stereo not given), for which the call was inactive.
With `CCOc1cc(Oc2ccc(C(F)(F)F)cc2Cl)ccc1[N+](=O)[O-]`, the call was inactive.
`C=CC1(C)OC(=O)N(c2cc(Cl)cc(Cl)c2)C1=O` (stereo not given): the molecule was called inactive.
With `CCCCOC(=O)c1ccccc1C(=O)OCCCC`, the result was inactive.
Regarding `CC(Oc1ccc(Cl)cc1Cl)C(=O)O` (stereo not given), the molecule was classed as inactive.
Take `COc1nc(C)nc(NC(=O)NS(=O)(=O)c2ccccc2Cl)n1`: the outcome was inactive.
For the molecule `Fc1ccc(Oc2ccnc3cc(Cl)cc(Cl)c23)cc1`, the concentration at half-maximal activity (AC50) was 100 µM (active).
`CCc1nn(C)c(C(=O)NCc2ccc(C(C)(C)C)cc2)c1Cl`: the AC50 was 86.9 µM (active).
For `CCCCC(CC)COC(=O)c1ccccc1C(=O)OCC(CC)CCCC` (stereo not given), the outcome was inactive.
For the molecule `N#CC(CCc1ccc(Cl)cc1)(Cn1cncn1)c1ccccc1` (stereo not given), the half-maximal activity concentration (AC50) was 102 µM (active).
As to `Cc1c(F)c(F)c(COC(=O)C2C(/C=C(\Cl)C(F)(F)F)C2(C)C)c(F)c1F` (stereo not given), the outcome was inactive.
For `N#Cc1cc(Br)c(O)c(Br)c1`, the call was inactive.
On the same count and under the same terms, with `COP(=S)(OC)Oc1nc(Cl)c(Cl)cc1Cl` the entry was “inactive”.
`N#Cc1nn(-c2c(Cl)cc(C(F)(F)F)cc2Cl)c(N)c1S(=O)C(F)(F)F` (stereo not given): the AC50 is 96.2 µM (active).
For the molecule `O=C(O)c1nc(Cl)ccc1Cl`, the call was inactive.
Consider `CC(C)(C)c1ccc(CSc2cnn(C(C)(C)C)c(=O)c2Cl)cc1`, for which the AC50 was 2.58 µM (active).
Regarding `COc1nc(NC(C)C)nc(NC(C)C)n1`, the result was inactive.
Take `Cc1ccc(-c2c(Cl)nc(C#N)n2S(=O)(=O)N(C)C)cc1`: the molecule was called inactive.

(Values after PubChem BioAssay (EPA / NIEHS).)
